Experimental data: PubChem BioAssay (NCI)
Where “and” joins values, the source holds several entries; their conditions need not be identical. Identical values can stand only once. About 83,000 compounds went through this panel and 20% of them were active in at least one assay; those are over-represented in the sample as a whole.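 Cells were grown in 96-well plates and exposed to the test compound at a single concentration for 48 hours; results are reported as percent growth, with values below 10 considered active.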 Calls of active or inactive are those of the source.

Columns and labels:
Assay in all cases: NCI-60 one-dose screen, 48 h (100 = growth as untreated, 0 = no growth, -100 = all killed)
Details in all cases: 10 µM unless noted
SK-MEL-2 melanoma = test system: SK-MEL-2 melanoma
EKVX NSCLC = test system: EKVX NSCLC
SN12C renal = test system: SN12C renal
UO-31 renal = test system: UO-31 renal
TK-10 renal = test system: TK-10 renal
ACHN renal = test system: ACHN renal
CAKI-1 renal = test system: CAKI-1 renal
A498 renal = test system: A498 renal
CCRF-CEM leukemia = test system: CCRF-CEM leukemia
MOLT-4 leukemia = test system: MOLT-4 leukemia
SR leukemia = test system: SR leukemia
RPMI-8226 leukemia = test system: RPMI-8226 leukemia
OVCAR-8 ovarian = test system: OVCAR-8 ovarian
OVCAR-5 ovarian = test system: OVCAR-5 ovarian
OVCAR-4 ovarian = test system: OVCAR-4 ovarian
SK-OV-3 ovarian = test system: SK-OV-3 ovarian
IGROV1 ovarian = test system: IGROV1 ovarian
OVCAR-3 ovarian = test system: OVCAR-3 ovarian
HS 578T breast = test system: HS 578T breast
NCI/ADR-RES ovarian = test system: NCI/ADR-RES ovarian

Compound | growth (SK-MEL-2 melanoma) | growth (EKVX NSCLC) | growth (SN12C renal) | growth (UO-31 renal) | growth (TK-10 renal) | growth (ACHN renal) | growth (CAKI-1 renal) | growth (A498 renal) | growth (CCRF-CEM leukemia) | growth (MOLT-4 leukemia) | growth (SR leukemia) | growth (RPMI-8226 leukemia) | growth (OVCAR-8 ovarian) | growth (OVCAR-5 ovarian) | growth (OVCAR-4 ovarian) | growth (SK-OV-3 ovarian) | growth (IGROV1 ovarian) | growth (OVCAR-3 ovarian) | growth (HS 578T breast) | growth (NCI/ADR-RES ovarian)
C=C(C)[C@@H]1CC[C@]2(C(=O)N3CCN(C)CC3)CC[C@]3(C)[C@H](CC[C@@H]4[C@@]5(C)CC(CCCNC(C)=O)(CCCNC(C)=O)[C@H](OC(C)=O)C(C)(C)[C@@H]5CC[C@]43C)[C@@H]12 | 112% (inactive) | 96.4% (inactive) | 96.5% (inactive) | 80.5% (inactive) | 109% (inactive) | 101% (inactive) | 79.3% (inactive) | 109% (inactive) | 91.8% (inactive) | 85.7% (inactive) | 76.2% (inactive) | 75.5% (inactive) | 106% (inactive) | 102% (inactive) | 111% (inactive) | 102% (inactive) | 102% (inactive) | 104% (inactive) | 96.6% (inactive) | 98.7% (inactive)
COc1c(NC=O)c2c(c([N+](=O)[O-])c1OC)C(=O)OC2 | 107% (inactive) and 120% (inactive) | 110% (inactive) and 85.7% (inactive) | 92.1% (inactive) and 94.8% (inactive) | 80.2% (inactive) | 114% (inactive) and 111% (inactive) | 130% (inactive) and 112% (inactive) | 105% (inactive) and 89.1% (inactive) | 111% (inactive) | 91.5% (inactive) and 3.53% (active) | 67.9% (inactive) and 115% (inactive) | 86.9% (inactive) | 78% (inactive) and 96.5% (inactive) | 101% (inactive) and 109% (inactive) | 120% (inactive) and 99.7% (inactive) | 103% (inactive) | 107% (inactive) and 108% (inactive) | 103% (inactive) | 115% (inactive) | 109% (inactive) and 86.8% (inactive) | 117% (inactive) and 108% (inactive)
Cc1cccc(Cc2cnc(NC(=O)CCCOc3ccc(Cl)cc3)s2)c1 | 67.2% (inactive) | 41.4% (inactive) | 34.9% (inactive) | 19% (inactive) | 38.3% (inactive) | 12.1% (inactive) | 27.1% (inactive) | -2.46% (active) | 16.3% (inactive) | 40.1% (inactive) | 18.4% (inactive) | 22.9% (inactive) | 37.6% (inactive) | 36.2% (inactive) | 31.3% (inactive) | 36.4% (inactive) | 39.1% (inactive) | 7.26% (active) | 21.4% (inactive) | 32.3% (inactive)
CCOC(=O)n1cc(-c2nonc2-c2cn(C)c3ccc(OC)cc23)c2cc(F)ccc21 | 99.8% (inactive) | 73.3% (inactive) | 77.5% (inactive) | 52.1% (inactive) | 94.2% (inactive) | 60.2% (inactive) | 52.2% (inactive) | 67.5% (inactive) | 80.9% (inactive) | 80.3% (inactive) | 79% (inactive) | 74.5% (inactive) | 75.7% (inactive) | 62% (inactive) | 75% (inactive) | 81% (inactive) | 73.2% (inactive) | 87.4% (inactive) | 70.2% (inactive) | 82.2% (inactive)
COc1cccc(NC(=O)c2sc3nc(C)c(C(O)c4ccccc4)cc3c2N)c1 (stereo not given) | 37.8% (inactive) | 47.7% (inactive) | 18.5% (inactive) | 48% (inactive) | 50.8% (inactive) | 30.9% (inactive) | 35.1% (inactive) | -0.498% (active) | 14.3% (inactive) | 11.8% (inactive) | 6.69% (active) | 13.8% (inactive) | 8.45% (active) | 47.5% (inactive) | 70.3% (inactive) | 12.5% (inactive) | 25.7% (inactive) | -10.4% (active) | 14.6% (inactive) | 7.31% (active)
COC(=O)N/N=C/c1c[n+]([O-])c2ccccc2[n+]1[O-] | 112% (inactive) | 100% (inactive) | 99.6% (inactive) | 86.6% (inactive) | 119% (inactive) | 100% (inactive) | 89.1% (inactive) | 98% (inactive) | 94% (inactive) | 104% (inactive) | 93.4% (inactive) | 94.3% (inactive) | 90.8% (inactive) | 108% (inactive) | 103% (inactive) | 29.9% (inactive) | 102% (inactive) | 111% (inactive) | 126% (inactive) | 102% (inactive)
Nc1[nH]nc(Nc2ccccc2)c1-c1nc2ccccc2s1 | 26.8% (inactive) | 19% (inactive) | 34.2% (inactive) | 18.8% (inactive) | 23% (inactive) | 15.5% (inactive) | 25.1% (inactive) | 46.8% (inactive) | 8.45% (active) | 4.06% (active) | 13.6% (inactive) | 24% (inactive) | 38.4% (inactive) | 34.5% (inactive) | 29.5% (inactive) | 48.8% (inactive) | 28.5% (inactive) | 25.3% (inactive) | 47.2% (inactive) | 30% (inactive)
